In PubChem BioAssay (EPA / NIEHS) one finds outcome and AC50 data, which are given here for 7 molecules.

Experiment [1] in a line: ATG_E_Box_CIS: Attagene CIS-FACTORIAL HepG2 Assay for human Enhancer Box (E-box) (AID 2282936). The settings on record: HepG2 E-box cis-reporter transcription, actives raise or lower the signal. Put shortly:
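HepG2 cells transiently transfected with multiplexed cis-element reporter units sensing endogenous transcription factor activity; 24 h compound exposure. Reporter mRNA measured by RT-PCR, 6-FAM primer extension, HpaI digestion and capillary electrophoresis; bidirectional fit versus DMSO.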

A short description of experiment [2]: ATG_M_61_CIS: Attagene CIS-FACTORIAL HepG2 Assay for M61 Transcription Factor (Internal Marker) (AID 2282937). The note with it: HepG2 Attagene CIS-FACTORIAL M61 internal marker reporter; actives raise or lower the signal. Put shortly:
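Cells were transfected with reporter units under cis-regulatory promoters, treated with chemicals for 24 h, then lysed for RNA. Reporter transcripts were quantified by RT-PCR and capillary electrophoresis, and activity was fitted bidirectionally against DMSO.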

Experiment [3] can be described thus: ATG_EGR_CIS: Attagene CIS-FACTORIAL HepG2 Assay for human Early Growth Response 1 (EGR1) (AID 2282938). The settings on record: HepG2 Attagene CIS-FACTORIAL EGR reporter mRNA; actives raise or lower the signal. Put shortly: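 Endogenous TF activity in HepG2 liver cells was gauged through cis-promoter reporter constructs transiently transfected. After 24 h dosing, reporter mRNA was quantified by RT-PCR and capillary electrophoresis, and curves fitted in both directions versus DMSO.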

Experiment [4] is described as follows: ATG_M_19_CIS: Attagene CIS-FACTORIAL HepG2 Assay for M19 Transcription Factor (Internal Marker) (AID 2282939). The note with it: HepG2 Attagene CIS-FACTORIAL M19 internal marker reporter; actives raise or lower the signal. Put shortly:
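HepG2, MRTU transient transfection, 24 h dosing. Total RNA → RT-PCR → 6-FAM primer extension → HpaI digest → CE fluorescence. Bidirectional curve fit, DMSO negative control.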

A short description of experiment [5]: ATG_Ets_CIS: Attagene CIS-FACTORIAL HepG2 Assay for human Erythroblast Transformation Specific (ETS) (AID 2282941). The settings on record: HepG2 ETS cis-reporter transcription, actives raise or lower the signal. Put shortly:
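Steps: transfect HepG2 with multiple reporter units; treat compound 24 h; isolate RNA, DNase-treat, reverse-transcribe; PCR-amplify, label with 6-FAM, digest with HpaI; separate by capillary electrophoresis. Activity fitted both directions versus DMSO.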

Experiment [6] deals with Hepatocyte nuclear factor 3-beta (Homo sapiens) (UniProt Q9Y261). Nature of the experiment: ATG_FoxA2_CIS: Attagene CIS-FACTORIAL HepG2 Assay for human Forkhead box A2 (FOXA2) (AID 2282942). The note with it: HepG2 cis-reporter transcription factor activity, 24 h; actives raise or lower the signal. Put shortly:
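Endogenous transcription factor activity was read in HepG2 cells carrying transiently transfected cis-promoter reporter units. After 24 h dosing, reporter mRNA was quantified by RT-PCR and capillary electrophoresis, and values fitted bidirectionally versus DMSO.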

A short description of experiment [7]: ATG_FoxO_CIS: Attagene CIS-FACTORIAL HepG2 Assay for human Forkhead box O (FoxO) (AID 2282943). The note with it: HepG2 Attagene cis-reporter, FoxO element, mRNA; actives raise or lower the signal. Put shortly: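 24 h chemical exposure, HepG2 with transient cis-MRTU transfection. RNA extraction, oligo(dT) RT, reporter-specific PCR, primer-extension labelling, HpaI digestion, CE fragment analysis; bidirectional fit, DMSO baseline.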

Experiment [8] is described as follows: ATG_GATA_CIS: Attagene CIS-FACTORIAL HepG2 Assay for human GATA Binding Protein (AID 2282944). The note with it: HepG2 GATA cis-element reporter, Attagene multiplex mRNA; actives raise or lower the signal. Put shortly:
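Cells: HepG2, transiently transfected with cis-regulated reporter transcription units. Exposure: 24 h. Detection: RT-PCR plus capillary electrophoresis of FAM-labeled fragments. Analysis: bidirectional, DMSO as baseline.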

Experiment [9] can be described thus: ATG_GLI_CIS: Attagene CIS-FACTORIAL HepG2 Assay for human Zinc Finger Protein GLI1 (AID 2282945). The settings on record: HepG2, Attagene cis-factorial reporter mRNA, GLI element; actives raise or lower the signal. Put shortly: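 HepG2 cells transiently transfected with cis-promoter multiplexed reporter units report endogenous transcription factor activity. After 24 h chemical exposure, reporter mRNA was quantified by RT-PCR, 6-FAM labelling, HpaI digestion and capillary electrophoresis, with bidirectional fitting against DMSO.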

Experiment [10] concerns the target Bile acid receptor (Homo sapiens) (UniProt Q96RI1). Nature of the experiment: ATG_IR1_CIS: Attagene CIS-FACTORIAL HepG2 Assay for human Nuclear Receptor Subfamily 1 Group H Member 4 (NR1H4), IR1 submotif (AID 2282946). The note with it: IR1 reporter transcription, actives raise or lower the signal. Put shortly: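 Transient MRTU transfection, HepG2; 24 h dosing; RNA → RT-PCR → 6-FAM primer extension → HpaI digest → capillary electrophoresis fluorescence. Gain/loss of signal fitted relative to DMSO.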

A short description of experiment [11]: ATG_GRE_CIS: Attagene CIS-FACTORIAL HepG2 Assay for human Glucocorticoid Response Elements (GRE) (AID 2282947). The note with it: HepG2 GRE cis-reporter, Attagene multiplex mRNA; actives raise or lower the signal. Put shortly:
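HepG2 cells transiently transfected with multiple cis-promoter reporter units measure endogenous TF activity; 24 h compound exposure. Reporter mRNA quantified by RT-PCR, FAM labelling, HpaI digestion and capillary electrophoresis; bidirectional fit vs DMSO baseline.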

Experiment [12] can be described thus: ATG_ISRE_CIS: Attagene CIS-FACTORIAL HepG2 Assay for human Interferon Regulatory Factor 1 (IRF1) binding to an Interferon-Stimulated Response Element (ISRE) (AID 2282948). The settings on record: HepG2 ISRE cis-reporter (Attagene), mRNA transcription readout; actives raise or lower the signal. Put shortly: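 Transfected HepG2 (multiple reporter transcription units, cis elements) dosed 24 h. RNA → oligo(dT) RT → PCR → 6-FAM primer extension → HpaI → CE. DMSO = negative control/baseline.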

The nature of experiment [13]: ATG_M_32_CIS: Attagene CIS-FACTORIAL HepG2 Assay for M32 Transcription Factor (Internal Marker) (AID 2282949).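 Also: background control marker of the multiplexed CIS panel rather than a real target.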 The settings on record: HepG2 Attagene cis-factorial M32 reporter, mRNA; actives raise or lower the signal. Put shortly:
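Internal background marker read-out: RT-PCR/capillary electrophoresis fluorescence of reporter transcripts from transiently transfected HepG2 cells after 24 h chemical exposure. Activity fitted bidirectionally relative to DMSO negative control.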

For experiment [14], the target named is Hypoxia-inducible factor 1-alpha (Homo sapiens) (UniProt Q16665). Nature of the experiment: ATG_HIF1a_CIS: Attagene CIS-FACTORIAL HepG2 Assay for human Hypoxia Inducible Factor 1 (HIF1A) (AID 2282951). The note with it: HepG2 Attagene cis-factorial HIF1a reporter transcription; actives raise or lower the signal. Put shortly:
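Measures endogenous transcription-factor activity through cis-regulated reporter mRNA in HepG2. Cells dosed 24 h; transcripts quantified by RT-PCR with 6-FAM-labelled products separated by capillary electrophoresis; DMSO serves as negative control.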

Experiment [15] has as its target Hepatocyte nuclear factor 6 (Homo sapiens) (UniProt Q9UBC0). Nature of the experiment: ATG_HNF6_CIS: Attagene CIS-FACTORIAL HepG2 Assay for human Hepatocyte Nuclear Factor 6 (HNF6) (AID 2282952). The note with it: HepG2 Attagene cis-factorial HNF6 reporter transcription; actives raise or lower the signal. Put shortly:
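Reporter mRNA induction or loss in HepG2 after 24 h exposure; transient cis-MRTU transfection; fragments quantified by capillary electrophoresis; bidirectional analysis, DMSO as negative control.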

The target of experiment [16] is Heat shock factor protein 1 (Homo sapiens) (UniProt Q00613). Nature of the experiment: ATG_HSE_CIS: Attagene CIS-FACTORIAL HepG2 Assay for human Heat Shock Transcription Factor 1 (HSE) (AID 2282953). The note with it: HepG2 HSE cis-reporter, Attagene RNA transcription; actives raise or lower the signal. Put shortly:
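Reporter mRNA induction in HepG2 is measured 24 h after dosing, using transiently transfected multiplexed cis-regulated reporter units. Signal comes from capillary electrophoresis of labelled RT-PCR products, with DMSO as negative control.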

Experiment [17] in a line: ATG_MRE_CIS: Attagene CIS-FACTORIAL HepG2 Assay for human Metal Responsive Element (MRE) (AID 2282954). The note with it: HepG2 MRE cis-reporter transcription, Attagene multiplex; actives raise or lower the signal. Put shortly: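 HepG2 cells transiently transfected with multiple cis-element reporter units measure endogenous MTF1-driven transcription. After 24 h compound exposure, reporter mRNA is quantified by RT-PCR with 6-FAM labelling, HpaI digestion and capillary electrophoresis; bidirectional fits versus DMSO.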

A short description of experiment [18]: ATG_PBREM_CIS: Attagene CIS-FACTORIAL HepG2 Assay for human Phenobarbital-responsive Enhancer Module (PBREM) (AID 2282955). The note with it: HepG2 PBREM cis-reporter, Attagene multiplexed transcription; actives raise or lower the signal. Put shortly:
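Fluorescence of labelled reporter cDNA fragments, resolved by capillary electrophoresis, gives mRNA induction in transfected HepG2 cells treated for 24 h; DMSO serves as negative control and baseline.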

The nature of experiment [19]: ATG_M_06_CIS: Attagene CIS-FACTORIAL HepG2 Assay for M06 Transcription Factor (Internal Marker) (AID 2282950). The settings on record: HepG2 Attagene CIS-FACTORIAL M06 internal marker reporter; actives raise or lower the signal. Put shortly:
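Measured 24 h post-dosing in transiently transfected HepG2 cells, this internal-marker endpoint reports reporter mRNA via RT-PCR with fluorescent primer extension and capillary electrophoresis. DMSO served as negative control and baseline for bidirectional fitting.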

Experiment [20] in a line: ATG_ERE_CIS: Attagene CIS-FACTORIAL HepG2 Assay for Estrogen Response Element (ERE) (AID 2282940). The settings on record: HepG2 ERE cis-reporter, Attagene RNA transcript; actives raise or lower the signal. Put shortly:
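After a 24 h chemical treatment, RNA from reporter-transfected HepG2 cells is reverse-transcribed, PCR-amplified and fluorescently labelled. Fragments separated by capillary electrophoresis give reporter signal; DMSO serves as negative control.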

Calls of active or inactive are those of the source. The calls were made as follows: active = hit-call score of the fitted dose curve at least 0.9, where 1 is the maximum; inactive = score below 0.9.

Sequence of Hepatocyte nuclear factor 3-beta (Homo sapiens) (Q9Y261 whole entry, looked up): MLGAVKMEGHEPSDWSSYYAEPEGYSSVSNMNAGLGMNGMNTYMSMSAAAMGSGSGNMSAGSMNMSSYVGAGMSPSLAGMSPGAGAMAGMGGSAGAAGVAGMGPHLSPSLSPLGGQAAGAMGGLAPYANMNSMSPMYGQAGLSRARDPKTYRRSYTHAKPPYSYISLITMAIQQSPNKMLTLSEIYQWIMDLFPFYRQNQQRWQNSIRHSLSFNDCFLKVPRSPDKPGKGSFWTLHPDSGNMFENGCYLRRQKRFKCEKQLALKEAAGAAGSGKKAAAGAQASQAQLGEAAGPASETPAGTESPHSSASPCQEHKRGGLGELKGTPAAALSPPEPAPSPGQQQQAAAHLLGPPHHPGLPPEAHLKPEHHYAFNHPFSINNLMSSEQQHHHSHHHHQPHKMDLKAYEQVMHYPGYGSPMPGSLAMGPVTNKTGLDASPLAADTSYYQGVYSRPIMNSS
Sequence of Bile acid receptor (Homo sapiens) (Q96RI1 whole entry, looked up): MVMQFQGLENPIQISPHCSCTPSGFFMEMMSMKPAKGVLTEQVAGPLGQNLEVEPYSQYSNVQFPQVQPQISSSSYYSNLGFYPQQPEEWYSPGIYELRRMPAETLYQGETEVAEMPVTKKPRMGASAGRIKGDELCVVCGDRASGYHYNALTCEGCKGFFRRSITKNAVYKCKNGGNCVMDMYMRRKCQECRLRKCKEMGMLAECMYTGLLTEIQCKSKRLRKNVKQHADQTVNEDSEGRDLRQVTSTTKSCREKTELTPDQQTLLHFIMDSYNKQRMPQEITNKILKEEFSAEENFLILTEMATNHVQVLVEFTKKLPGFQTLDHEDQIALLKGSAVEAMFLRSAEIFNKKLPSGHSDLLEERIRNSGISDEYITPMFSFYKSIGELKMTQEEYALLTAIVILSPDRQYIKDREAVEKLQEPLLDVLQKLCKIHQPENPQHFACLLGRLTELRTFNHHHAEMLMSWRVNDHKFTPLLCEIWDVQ
Sequence of Hepatocyte nuclear factor 6 (Homo sapiens) (Q9UBC0 whole entry, looked up, the tested form may be a part): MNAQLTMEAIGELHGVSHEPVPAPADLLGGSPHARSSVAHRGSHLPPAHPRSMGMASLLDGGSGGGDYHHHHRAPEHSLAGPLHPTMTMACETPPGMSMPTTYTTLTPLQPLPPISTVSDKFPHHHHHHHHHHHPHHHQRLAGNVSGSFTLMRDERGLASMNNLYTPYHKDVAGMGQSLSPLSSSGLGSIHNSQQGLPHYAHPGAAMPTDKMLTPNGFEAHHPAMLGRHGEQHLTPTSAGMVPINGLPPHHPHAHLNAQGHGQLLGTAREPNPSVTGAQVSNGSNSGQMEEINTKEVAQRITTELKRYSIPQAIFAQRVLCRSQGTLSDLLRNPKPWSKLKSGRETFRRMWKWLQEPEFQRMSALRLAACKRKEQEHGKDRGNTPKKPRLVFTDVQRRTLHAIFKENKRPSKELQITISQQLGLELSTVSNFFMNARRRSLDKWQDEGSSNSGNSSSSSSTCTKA
Sequence of Hypoxia-inducible factor 1-alpha (Homo sapiens) (Q16665 whole entry, looked up): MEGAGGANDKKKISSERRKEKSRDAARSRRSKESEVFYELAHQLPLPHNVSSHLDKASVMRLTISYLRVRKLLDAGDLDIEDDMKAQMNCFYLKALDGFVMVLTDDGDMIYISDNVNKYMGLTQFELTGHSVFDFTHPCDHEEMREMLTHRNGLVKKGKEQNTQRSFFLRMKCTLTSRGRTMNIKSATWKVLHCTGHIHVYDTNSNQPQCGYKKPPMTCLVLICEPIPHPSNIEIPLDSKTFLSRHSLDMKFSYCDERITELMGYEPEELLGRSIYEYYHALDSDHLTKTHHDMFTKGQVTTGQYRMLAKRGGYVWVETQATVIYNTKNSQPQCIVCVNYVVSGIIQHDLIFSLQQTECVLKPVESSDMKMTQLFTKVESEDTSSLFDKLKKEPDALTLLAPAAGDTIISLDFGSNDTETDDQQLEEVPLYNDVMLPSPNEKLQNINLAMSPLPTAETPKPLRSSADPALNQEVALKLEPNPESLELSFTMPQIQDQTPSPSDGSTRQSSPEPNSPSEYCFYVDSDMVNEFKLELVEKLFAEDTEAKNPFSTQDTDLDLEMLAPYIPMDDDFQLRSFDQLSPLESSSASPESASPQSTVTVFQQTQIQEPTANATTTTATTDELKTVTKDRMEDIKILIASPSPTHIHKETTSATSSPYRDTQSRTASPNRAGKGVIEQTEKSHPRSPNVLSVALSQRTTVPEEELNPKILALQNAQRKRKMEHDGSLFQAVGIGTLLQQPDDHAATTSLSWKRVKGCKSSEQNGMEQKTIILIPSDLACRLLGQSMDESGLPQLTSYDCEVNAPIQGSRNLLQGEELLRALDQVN
Sequence of Heat shock factor protein 1 (Homo sapiens) (Q00613 whole entry, looked up): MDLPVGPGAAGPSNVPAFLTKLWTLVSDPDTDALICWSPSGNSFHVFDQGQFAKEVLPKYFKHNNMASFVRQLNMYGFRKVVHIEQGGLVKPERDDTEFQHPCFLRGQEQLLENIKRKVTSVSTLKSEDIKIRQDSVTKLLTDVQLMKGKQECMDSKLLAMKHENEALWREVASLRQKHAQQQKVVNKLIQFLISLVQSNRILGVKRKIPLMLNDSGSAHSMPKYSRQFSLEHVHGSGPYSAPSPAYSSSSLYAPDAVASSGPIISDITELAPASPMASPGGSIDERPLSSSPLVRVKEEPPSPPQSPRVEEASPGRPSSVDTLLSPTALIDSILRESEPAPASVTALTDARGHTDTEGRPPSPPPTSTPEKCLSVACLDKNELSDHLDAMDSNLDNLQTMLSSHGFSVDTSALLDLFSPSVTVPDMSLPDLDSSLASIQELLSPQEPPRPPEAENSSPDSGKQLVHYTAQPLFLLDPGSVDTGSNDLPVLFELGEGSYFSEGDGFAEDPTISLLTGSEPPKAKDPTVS

For `N#Cc1ccccc1`, the result in experiment [1], in [2], in [3], in experiment [4], in experiment [5] and in [6] was inactive. Further, the call in [7], in [8], in experiment [9], in [10], in experiment [11] and in [12] was inactive. Moreover, the outcome in experiment [13], in experiment [14], in experiment [15], in experiment [16], in [17] and in experiment [18] was inactive.
`CC(=O)Nc1ccccc1O`: the outcome in experiment [1], in experiment [2], in experiment [3], in experiment [4], in experiment [5] and in experiment [6] was inactive. The call in experiment [7], in [8], in experiment [9], in experiment [10], in experiment [12] and in [13] was inactive. The call in experiment [14], in experiment [15], in [16], in [17] and in experiment [18] was inactive.
Take `CC(=O)OCC=Cc1ccccc1`: the result in [1], in [2], in [3], in experiment [4], in experiment [5] and in experiment [6] was inactive. Besides, the outcome in [7], in [8], in experiment [9], in experiment [10], in experiment [11] and in [12] was inactive. Moreover, the outcome in experiment [13], in experiment [19], in [14], in [15], in [16] and in experiment [17] was inactive. For the same molecule, the result in [18] was inactive.
Consider `OC1C(O)C(O)C(O)C(O)C1O` (centres undefined), for which the result in [1], in experiment [2], in experiment [3], in experiment [4], in experiment [20] and in experiment [6] was inactive. Further, the outcome in experiment [7], in experiment [9], in experiment [10], in experiment [12], in experiment [13] and in experiment [19] was inactive. Also, the call in experiment [14], in [15], in experiment [16] and in experiment [17] was inactive.
One may read the AC50 as the midpoint of the concentration-response curve, whichever way the signal moves. For `O=[N+]([O-])c1ccc(C=Cc2ccc([N+](=O)[O-])cc2S(=O)(=O)O)c(S(=O)(=O)O)c1`, the result in [1], in [2], in experiment [3], in experiment [4], in experiment [6] and in experiment [7] was inactive. For the same molecule, the call in experiment [8], in experiment [9], in experiment [11], in [12], in experiment [13] and in experiment [19] was inactive. Further, the molecule was called inactive in experiment [14], in experiment [15], in experiment [16], in experiment [17] and in experiment [18]. Further, the AC50 in experiment [20] is 62.3 µM (active).
On to `CC(C)c1ccc(C(C)C)cc1`, for which the outcome in [1], in experiment [2], in [3], in [4], in experiment [5] and in experiment [6] was inactive. In addition, the molecule was called inactive in experiment [7], in experiment [9], in experiment [10], in experiment [12], in experiment [13] and in experiment [19]. For the same molecule, the molecule was classed as inactive in experiment [15], in experiment [16] and in experiment [17]. Moreover, the AC50 in experiment [20] is 155 µM (active); in [14], 100 µM (active).
On to `Cc1ncc([N+](=O)[O-])n1C`, for which the outcome in experiment [1], in experiment [2], in experiment [3], in [4], in [20] and in [5] was inactive. Besides, the result in experiment [6], in experiment [7], in [9], in experiment [10], in experiment [11] and in [12] was inactive. The call in [13], in experiment [19], in [14], in [15], in experiment [16] and in experiment [17] was inactive. The result in experiment [18] was inactive.
